Gal4-VP16 FLuc = Gal4-VP16 reporter inhibition counter-screen | Drosophila S2 Gal4-VP16 UAS-luciferase, luminescence, 20 h | Potency, µM (series often up to 53.6 µM), without a hit: at the top dose activity, negative = inhibition, usual class: inhibitors | hit rate 3.5% among 310,000 | AID 2546;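 note: Gal4-VP16 expression switched on by copper sulfate through the metallothionein promoter; potency is the fitted concentration of half-maximal effect; nearly all actives have a fitted effect of over 50% in size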
DT40 TDP1 CPT = DT40-hTDP1 cell growth loss with CPT. hit rate 12% among 420,000. AID 686979. Potency, µM (top dose mostly 46.2 µM), for inactives: at the top dose activity change, negative = growth inhibition, usual class: inhibitors. chicken DT40 Tdp1-/-;hTDP1 cells + 20 nM CPT, ATP luminescence, 48 h; note: potency is the fitted concentration of half-maximal effect; nearly all actives have a fitted effect of over 55% in size
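Chicken DT40 Tdp1-/- cells stably complemented with human TDP1 were seeded at 400 cells/well in medium containing 20 nM camptothecin, exposed to pin-transferred compounds, and grown at 37 °C for at least 48 hr. Viability was read as ATP luminescence.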
RORg inh = ROR gamma (mouse) transcription inhibition; P51450; Drosophila S2 Gal4-RORgamma UAS-luciferase reporter, 20 h; Potency, µM (titrated, usually from 53.6 µM), for inactives: at the top dose activity change, negative = inhibition, hits mostly inhibitors; hit rate 5.4% among 310,000; note: potency is the fitted concentration of half-maximal effect; nearly all actives have a fitted effect of over 60% in size
Target sequence (P51450 whole entry, looked up, the tested form may be a part): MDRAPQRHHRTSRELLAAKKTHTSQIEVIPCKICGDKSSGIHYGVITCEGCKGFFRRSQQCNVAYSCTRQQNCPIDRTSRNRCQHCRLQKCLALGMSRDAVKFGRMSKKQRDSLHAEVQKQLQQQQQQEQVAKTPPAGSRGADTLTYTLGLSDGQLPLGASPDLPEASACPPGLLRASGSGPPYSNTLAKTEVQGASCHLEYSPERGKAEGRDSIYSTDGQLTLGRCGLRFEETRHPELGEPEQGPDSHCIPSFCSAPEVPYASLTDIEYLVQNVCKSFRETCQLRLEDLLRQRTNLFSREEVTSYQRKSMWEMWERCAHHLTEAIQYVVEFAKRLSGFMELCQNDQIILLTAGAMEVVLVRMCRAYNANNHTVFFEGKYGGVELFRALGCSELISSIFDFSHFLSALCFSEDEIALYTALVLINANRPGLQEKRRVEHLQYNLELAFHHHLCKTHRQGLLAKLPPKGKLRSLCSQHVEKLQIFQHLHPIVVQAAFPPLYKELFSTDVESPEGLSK
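Drosophila S2 cells stably expressing Gal4-DBD/mouse RORγ fusion under metallothionein promoter plus UAS-luciferase; compound 1 h, then 700 uM CuSO4 induction for 20 h at ambient temperature; inhibition read as reduced luminescence.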
LDHA block = LDHA (human) enzyme inhibition | P00338 | purified LDHA, NADH/diaphorase-resazurin fluorescence; active compounds read low | activity change, % (values are at about 110 or 230 µM) | hit rate 0.15% among 480,000 | AID 1347041; in the data active = activity change below about -30%; inconclusive = mostly about -25% to -30%;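 note: plate controls were DMSO wells for no effect and wells without enzyme for full effect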
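Human LDH5 at 2 nM final in Tris HCl pH 7.4 with 0.06 mM NADH and 0.2 mM pyruvate, reacted 5 minutes at room temperature. Remaining NADH coupled via diaphorase/resazurin; resorufin fluorescence read at 0 and 20 minutes, normalized to enzyme-free and DMSO wells.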
DT40 TDP1 no CPT = qHTS for Inhibitors of human tyrosyl-DNA phosphodiesterase 1 (TDP1): qHTS in cells in absence of CPT; Potency, µM (top dose mostly 46.2 µM), for inactives: at the top dose activity change, negative = growth inhibition, hits mostly inhibitors; AID 686978, 2013; DT40 Tdp1-/- hTDP1 cells, no CPT, ATP luminescence, 48 h; hit rate 15% among 420,000; note: potency is the fitted concentration of half-maximal effect; nearly all actives have a fitted effect of over 55% in size
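Readout: luminescence from CellTiter-Glo after 30 min in the dark at RT. Cells: DT40 Tdp1-/- with stable hTDP1, 400/well. Exposure: compounds alone, ≥48 hr, 37 °C.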
IL-1B inflam inh = blocks inflammasome-driven IL-1 beta release | THP-1 LPS/ATP IL-1B secretion, AlphaLISA, 16 h; active compounds read low | activity change, % at 57.5 µM | hit rate 4.7% among 360,000; in the data active = activity change below about -50%; inconclusive = mostly about -30% to -49%
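Secreted IL-1B measured by AlphaLISA bead assay after 16 h compound exposure of THP-1 cells; compounds (final up to 57.5 uM) added 1 h before LPS (250 ng/mL) and ATP (1.25 mM) stimulation; lower signal means less secretion.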
An asterisk follows results filed as active; ! = a repeat was not active; [ ] = another dose, or the depositor's remark. Rows were chosen to be rich in hits. Some 18% of all compounds tested hit in one or more screens of this group. Unless noted, calls come from the whole dose curve; as a rule, active = well fitted curve in the direction sought with a large enough effect; inconclusive = small, poorly fitted or top-dose-only effect, or another doubt; inactive = no such curve, though single readings can be large; an effect the other way counts as inactive or inconclusive. Unless noted, % is set by controls: 0 for no effect and ±100 for the full control effect.

What do the screens show for `Cc1ccc(OCCOc2cccc(C=C3C(=O)NC(=O)NC3=O)c2)cc1`?
Gal4-VP16 FLuc: inconclusive; DT40 TDP1 CPT: inconclusive; RORg inh: inconclusive; LDHA block: -23.8; DT40 TDP1 no CPT: 18.4µM*; IL-1B inflam inh: -5.4

Results for CCN(CC)c1ccc(/C=C2/C(=O)NC(=O)N(Cc3ccco3)C2=O)cc1 ?
Gal4-VP16 FLuc: 1.7%; DT40 TDP1 CPT: -1.0%; RORg inh: 19.5%; LDHA block: -7.1; DT40 TDP1 no CPT: -2.6%; IL-1B inflam inh: -64.3*

Results for Cc1nc(-c2nc(-c3c(C(=O)NNC(=O)c4ccc(Cl)cc4)noc3C)cs2)cs1 ?
Gal4-VP16 FLuc: inconclusive; DT40 TDP1 CPT: -5.8%; RORg inh: 10µM*; LDHA block: -1.2; DT40 TDP1 no CPT: inconclusive; IL-1B inflam inh: 10.6

How did Cc1ccc(NC(=O)c2cn(C)c3ccccc23)cc1 do in these assays?
LDHA block: 3.9

How did CCCCCCCCCCCCCl do in these assays?
Gal4-VP16 FLuc: -6.6%; RORg inh: 12.5%

What do the screens show for `Cc1ccc(NC(=O)Nc2cc3c(cc2N2CCCCC2)n(C)c(=O)n3C)cc1Cl`?
DT40 TDP1 CPT: 16.4µM*; LDHA block: 7.9; DT40 TDP1 no CPT: 7.31µM*

What do the screens show for `COc1cc2c(cc1OC)-c1c(O)c(OC)cc3c1[C@H](C2)N(C)CC3`?
Gal4-VP16 FLuc: -21.4%; DT40 TDP1 CPT: inconclusive; RORg inh: -27.6%; DT40 TDP1 no CPT: 23.7µM*

Results for COC(=O)N1CCC2(CCN(CC(C)C)CC2)CC1 ?
Gal4-VP16 FLuc: 5.0%; DT40 TDP1 CPT: -7.0%; RORg inh: 10.2%; DT40 TDP1 no CPT: -11.4%

Results for COP(=O)(OC)c1nc(-c2ccc([N+](=O)[O-])cc2)oc1N1CCCCC1 ?
Gal4-VP16 FLuc: 17.7%; DT40 TDP1 CPT: inconclusive; RORg inh: 25.0%; LDHA block: -1.3; DT40 TDP1 no CPT: 20.6µM*; IL-1B inflam inh: -10.9

What do the screens show for `CCC(=O)OC1CCC2C3CCc4cc(O)ccc4C3CC[C@]12C` (stereo partly specified)?
Gal4-VP16 FLuc: inconclusive; DT40 TDP1 CPT: 20.6µM*; RORg inh: inconclusive; DT40 TDP1 no CPT: 20.6µM*

What do the screens show for `N#CCCn1cc(C(=O)Nc2ccc([N+](=O)[O-])cc2)c(-c2ccc3c(c2)OCCO3)n1`?
Gal4-VP16 FLuc: inconclusive; DT40 TDP1 CPT: -6.3%; RORg inh: inconclusive; LDHA block: -7.4; DT40 TDP1 no CPT: -14.5%; IL-1B inflam inh: -15.4

Results for COC(=O)C1=C(c2ccc(S(C)(=O)=O)cc2)C[C@@H]2CC[C@H]1N2C(=O)N1CCC(O)CC1 ?
DT40 TDP1 CPT: -1.1%; LDHA block: -1.5; DT40 TDP1 no CPT: -11.2%; IL-1B inflam inh: 6.2

Results for CC[C@@]1(O)C(=O)OCc2c1cc1n(c2=O)Cc2cc3ccccc3nc2-1 ?
Gal4-VP16 FLuc: inconclusive; DT40 TDP1 CPT: 0.0794µM*; RORg inh: 0.0562µM*; LDHA block: -6.8; DT40 TDP1 no CPT: 0.0891µM*!

Results for Cc1ccc(CNCc2c(C(=O)O)n(Cc3ccccc3C)c3cc(C)ccc23)cc1 ?
DT40 TDP1 CPT: inconclusive; LDHA block: -0.6; DT40 TDP1 no CPT: 7.31µM*

Results for CCOC(=O)[C@]12Cc3cc(C)ccc3[C@H]1N(CCC(=O)OC)C(=O)c1cc(OC)ccc12 ?
DT40 TDP1 CPT: 10.3µM*; LDHA block: -0.9; DT40 TDP1 no CPT: 8.2µM*; IL-1B inflam inh: -124.0*

What do the screens show for `COC(=O)[C@@H]1C[C@@]2(O)[C@H](O)[C@H](O)[C@H](O)C[C@H]2N1Cc1cccnc1`?
Gal4-VP16 FLuc: -3.3%; RORg inh: 8.5%

How did O=C1OC2(c3cc(Br)c(O)cc3Oc3c2cc(Br)c(O)[c]3[Hg])c2ccccc21 (stereo unspecified) do in these assays?
DT40 TDP1 CPT: 4.53µM*; DT40 TDP1 no CPT: 3.6µM*

Results for N#CCCNc1ccccc1 ?
LDHA block: -0.6

How did CCOC(=O)c1c(C)n(Cc2ccccc2)c2ccc(OCC(O)CNC(C)(C)C)cc12 (stereo unspecified) do in these assays?
Gal4-VP16 FLuc: -27.1%; DT40 TDP1 CPT: inconclusive; RORg inh: inconclusive; LDHA block: 5.1; DT40 TDP1 no CPT: 18.4µM*; IL-1B inflam inh: -96.3*

Results for N#CC1=C(N)Oc2nc(SCc3ccccc3Cl)nc(N)c2C1c1ccc(F)cc1 (stereo unspecified) ?
LDHA block: 8.2

What do the screens show for `CCCCCCn1c(N)c(C(=O)NCCN2CCOCC2)c2nc3ccccc3nc21`?
Gal4-VP16 FLuc: inconclusive; DT40 TDP1 CPT: 20.6µM*; RORg inh: inconclusive; LDHA block: 2.6; DT40 TDP1 no CPT: inconclusive; IL-1B inflam inh: -73.2*

Results for CC1CC(=O)O1 (stereo unspecified) ?
Gal4-VP16 FLuc: -3.6%; RORg inh: -5.9%

What do the screens show for `NNC(N)=S`?
Gal4-VP16 FLuc: -12.7%; RORg inh: 14.1µM*

What do the screens show for `O=C(NCC1=C(c2ccc3ccccc3c2)C[C@@H]2CC[C@H]1N2Cc1ccco1)c1nccs1`?
DT40 TDP1 CPT: inconclusive; LDHA block: -0.5; DT40 TDP1 no CPT: 16.4µM*; IL-1B inflam inh: -27.9
